Laboratory results as given in PubChem BioAssay AID623868 (Vanderbilt High Throughput Screening Facility, 2012).
Screen size: about 2,100 compounds; about 760 (36%) were called active.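 Rule for the calls: active = thallium-flux fluorescence traces judged by eye to show enhanced or reduced glutamate response, manual score 1 or -1, so both directions (some results past the limit were not filed as active); inactive = the rest, including fluorescent or raised-baseline compounds.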 A selection follows.

Test: thallium influx changes without GIRK channels – cell-based, HEK-293 rmGlu8, no GIRK, thallium flux, counter-screen for GIRK activator project, confirmation (AID 623868);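 note: extra codes mark interference with 3 for fluorescent and 4 for baseline rise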
Settings: thallium flux fluorescence, at 10 µM, actives lie on both sides, codes: 1 enhancer, -1 blocker, 0 none, thallium stimulus containing EC20 glutamate

Q: For `CCCCn1c(SCc2nc(N)nc(Nc3ccccc3C)n2)nc2ccccc2c1=O`, which manual score is on record?
A: 0 (inactive)

Q: For `O=C(NC(=S)N1CCCCC1)c1cccs1`, which manual score is on record?
A: 1 (active)

Q: With `O=C(Nc1nnc(-c2ccc3c(c2)CCCC3)o1)c1ccccc1` as the compound, how does the manual score read?
A: 1 (active)

Q: Which manual score does the source give for `Cc1conc1NC(c1cccs1)c1ccc2cccnc2c1O` (stereo unspecified) here?
A: 0.5 (inactive)

Q: For `CC(=O)Nc1ccc(Oc2ncccn2)cc1`, which manual score is on record?
A: 0 (inactive)

Q: For `Cc1ccccc1NC(=S)NC(=O)c1cc(-c2ccccc2)nc2ccccc12`, which manual score is on record?
A: 1 (active)

Q: For `Cc1cccc2c(=O)cc(C)n(CC(=O)N3CCCCC3)c12`, which manual score is on record?
A: -0.5 (inactive)

Q: For `CC(C)Sc1oc(-c2ccco2)nc1S(=O)(=O)c1ccccc1`, which manual score is on record?
A: 0 (inactive)

Q: With `CC(Oc1ccc(Cl)cc1Cl)C(=O)NC(=S)N1CCc2ccccc21` (stereo unspecified) as the compound, how does the manual score read?
A: 1 (active)

Q: Which manual score does the source give for `CC(=O)CN1Cc2ccccc2/C1=N\C(=O)Nc1ccccc1` here?
A: 0 (inactive)

Q: For `Cc1ccc2oc(=O)c3cnn(CC(=O)N4CCc5ccccc5C4)c3c2c1`, which manual score is on record?
A: -1 (active)

Q: With `COc1ccc(CN(C)CC(=O)NC(=O)NCc2ccccc2)cc1OC` as the compound, how does the manual score read?
A: 0 (inactive)

Q: Which manual score does the source give for `CC(C)Cc1nnc(NC(=O)CSc2nc(=O)cc(N)n2-c2ccccc2)s1` here?
A: 0 (inactive)

Q: With `Cc1cc(C)c2nc(SC(C)C(=O)NCC(=O)Nc3ccc(F)c(F)c3F)cc(C)c2c1` (stereo unspecified) as the compound, how does the manual score read?
A: 1 (active)

Q: With `CCc1nc2cc(Cl)c(Cl)cc2[nH]1` as the compound, how does the manual score read?
A: 0 (inactive)

Q: Which manual score does the source give for `Cc1cc(C)cc(OCC(=O)N2N=C(C(F)(F)F)CC2(O)C(C)(C)C)c1` (stereo unspecified) here?
A: 0 (inactive)

Q: For `COc1ccc(NC(=O)Nc2ccccc2OC)cc1`, which manual score is on record?
A: 0 (inactive)

Q: With `CCCCCn1c(NCc2ccco2)nc2ccccc21` as the compound, how does the manual score read?
A: 0 (inactive)

Q: For `Cc1ccc(-c2n[nH]c(=S)n2/N=C/c2ccc(C)s2)cc1`, which manual score is on record?
A: 1 (active)

Q: Which manual score does the source give for `O=C(COc1ccc(Cl)cc1Cl)Nc1ccccn1` here?
A: 0 (inactive)

Q: For `O=C(Nc1nnc(-c2ccccc2F)s1)C1CCCO1` (stereo unspecified), which manual score is on record?
A: 0 (inactive)

Q: With `CN(C1CCCCC1)S(=O)(=O)c1ccc(NC(=S)NC(=O)c2cccs2)cc1` as the compound, how does the manual score read?
A: 1 (active)

Q: Which manual score does the source give for `COc1ccc(C)cc1NC(=O)Nc1ccccc1` here?
A: 0 (inactive)

Q: With `CO/N=C(\Cn1ncc(N2CCCC2)c(Br)c1=O)c1ccc(Cl)cc1` as the compound, how does the manual score read?
A: 0 (inactive)

Q: For `Cc1ccc(C(=O)NNC(=S)NC(=O)c2ccc(Cl)cc2Cl)cc1`, which manual score is on record?
A: 1 (active)

Q: For `CCOC(=O)C1=C(c2ccccc2)NC(SC)=C(C#N)C1c1ccco1` (stereo unspecified), which manual score is on record?
A: 0 (inactive)

Q: Which manual score does the source give for `CC1(C)Cc2c(sc3[nH]c(=S)n(Cc4ccccc4)c(=O)c23)CO1` here?
A: 1 (active)

Q: With `COc1ccc(OCc2nc(N)nc(Nc3ccccc3)n2)cc1` as the compound, how does the manual score read?
A: 0 (inactive)

Q: Which manual score does the source give for `Cn1c(=O)c2c(nc3sccn32)n(C)c1=O` here?
A: 0 (inactive)

Q: With `Cc1ccc(C(=O)NC(=S)Nc2ccccc2C(F)(F)F)cc1` as the compound, how does the manual score read?
A: 1 (active)

Q: Which manual score does the source give for `CC(NC(=O)c1ccccc1NC(=O)CSc1nnnn1C)c1ccccc1` (stereo unspecified) here?
A: 0 (inactive)

Q: For `CCN(C(=O)c1cc(Cl)ccc1OC)C1CCCCC1`, which manual score is on record?
A: 0 (inactive)

Q: For `CN(C)/C=C/C(=O)/C=C/c1cn(-c2ncc(C(F)(F)F)cc2Cl)c2ccccc12`, which manual score is on record?
A: 0 (inactive)

Q: Which manual score does the source give for `O=C(Nc1nnc(-c2ccc(Cl)cc2)o1)c1ccccc1Br` here?
A: 1 (active)

Q: Which manual score does the source give for `O=C1N=C(c2ccccc2)S/C1=C\c1cccs1` here?
A: 3 (inactive)

Q: For `O=C(CSc1nc(CCC2CCCC2)nc2ccccc12)NCc1ccc2c(c1)OCO2`, which manual score is on record?
A: 0.5 (inactive)

Q: Which manual score does the source give for `CCN(CC)CCN1C(=O)c2oc3ccccc3c(=O)c2C1c1ccccc1` (stereo unspecified) here?
A: 0.5 (inactive)

Q: For `O=C(NNC(=S)Nc1cccc2ccccc12)c1cccc(Br)c1`, which manual score is on record?
A: 1 (active)

Q: For `Cc1ccc(Nc2cc(C)nn2-c2nc(C)cc(=O)[nH]2)cc1`, which manual score is on record?
A: 1 (active)

Q: With `CCn1c(CCNC(=O)c2cccs2)nnc1SCC(=O)Nc1ccc(Cl)cc1` as the compound, how does the manual score read?
A: 0 (inactive)

Q: Which manual score does the source give for `COC(=O)c1cccc(NC(=S)Nc2cccc(Cl)c2Cl)c1` here?
A: 1 (active)

Q: With `CCOc1ccc(NC(=O)Cn2nnc(-c3ccccc3F)n2)cc1` as the compound, how does the manual score read?
A: 0 (inactive)

Q: Which manual score does the source give for `COC(=O)CSC1=NS(=O)(=O)c2ccccc21` here?
A: 0 (inactive)

Q: With `Cc1ccc(C(=O)NNC(=S)NC(=O)COc2ccccc2)cc1` as the compound, how does the manual score read?
A: 1 (active)

Q: With `CC(C)(C)C1CCc2[nH]nc(C(=O)O)c2C1` (stereo unspecified) as the compound, how does the manual score read?
A: -1 (active)

Q: With `COc1ccccc1NC(=O)COc1ccc(Br)cc1CO` as the compound, how does the manual score read?
A: 0 (inactive)

Q: With `Clc1ccccc1-c1nnc2sc(-c3ccccn3)nn12` as the compound, how does the manual score read?
A: 0 (inactive)

Q: For `Fc1ccc(CSc2nc3ccccc3[nH]2)c2ccccc12`, which manual score is on record?
A: 0 (inactive)

Q: Which manual score does the source give for `Cc1ccc2c(CC(=O)NC3CCCc4ccccc43)coc2c1` (stereo unspecified) here?
A: 0 (inactive)

Q: With `COc1ccc(OC)c(Nc2cc(-c3ccccc3)nc(N)n2)c1` as the compound, how does the manual score read?
A: 0 (inactive)

Q: Which manual score does the source give for `N#Cc1nc(Cc2ccccc2)oc1NCCc1ccccc1` here?
A: 0 (inactive)

Q: For `CCOc1ccc(-n2c(SC(C)C(=O)OC)nc3c(c2=O)SCC3)cc1` (stereo unspecified), which manual score is on record?
A: -1 (active)

Q: Which manual score does the source give for `CC(=O)c1c(C)[nH]c(C(=O)CSc2ncnc3sc(-c4ccccc4)cc23)c1C` here?
A: 1 (active)

Q: Which manual score does the source give for `CC1(C)CC2CC(C)(CN2C(=S)NC(=O)c2ccccc2Cl)C1` (stereo unspecified) here?
A: 1 (active)

Q: With `CCC(C)NC(=O)CN1C(=O)CC(C)(C)S(=O)(=O)c2ccccc21` (stereo unspecified) as the compound, how does the manual score read?
A: 0 (inactive)

Q: With `CC1(C)CC(=O)C2=C(C1)N(c1ccccc1)C(N)=C(C#N)C2c1ccsc1` (stereo unspecified) as the compound, how does the manual score read?
A: -1 (active)

Q: Which manual score does the source give for `O=C(CCSCc1cccc(Cl)c1)NCCc1ccc(Cl)cc1` here?
A: 0 (inactive)

Q: For `Cc1ccc(C)c(NC(=S)NNC(=O)c2csc3c2CCCC3)c1`, which manual score is on record?
A: 1 (active)

Q: For `CCC1CCCCN1CCCn1c(=S)[nH]c2ccccc2c1=O` (stereo unspecified), which manual score is on record?
A: 1 (active)

Q: For `CCN(CC)CCN1C(=O)c2oc3ccccc3c(=O)c2C1c1ccc(F)cc1` (stereo unspecified), which manual score is on record?
A: 0 (inactive)

Q: With `Cc1cc(C(=O)OCC(=O)Nc2ccc(F)cc2)c(C)o1` as the compound, how does the manual score read?
A: 0 (inactive)

Q: With `Cc1c(C(=O)N2CCc3ccccc32)oc2c1C(=O)CC(C)(C)C2` as the compound, how does the manual score read?
A: 0 (inactive)

Q: With `COc1cc(OC)cc(C(=O)NC(=S)NCCc2ccccc2)c1` as the compound, how does the manual score read?
A: 0 (inactive)

Q: For `CC(C)c1nc(=S)n(-c2ccccc2)[nH]1`, which manual score is on record?
A: 1 (active)

Q: For `O=C1CC(c2ccco2)Sc2nc3ccccc3n21` (stereo unspecified), which manual score is on record?
A: 0 (inactive)

Q: For `O/N=C/c1cc(Cl)ccc1OCc1cccc2ccccc12`, which manual score is on record?
A: 0 (inactive)
